Laboratory results published in PubChem BioAssay (EPA / NIEHS).
Calls of active or inactive are those of the source. How the source made its calls: active means hit-call score of the fitted dose curve at least 0.9, where 1 is the maximum; inactive means score below 0.9.

Each molecule was assayed on Macrophage colony-stimulating factor (MCSF), CSF1 (gene 1435) (assay: BSK_LPS_MCSF: BioMAP Diversity Plus: LPS Assay for Macrophage colony-stimulating factor (MCSF) Biomarker Activity (AID 2283083)). Settings: primary human HUVEC with PBMC; actives raise or lower the signal.
Experimental: BSK_LPS is a cell-based, multiplexed-readout assay that uses umbilical vein endothelium and peripheral blood mononuclear cells, a human vascular primary cell co-culture, with measurements taken at 24 hours after chemical dosing in a 96-well plate.BSK_LPS_MCSF is an assay component measured in the BSK_LPS assay. It measures M-CSF antibody related to regulation of gene expression using ELISA technology.Data from the assay component BSK_LPS_MCSF was analyzed into 1 assay endpoint. This assay endpoint, BSK_LPS_MCSF, was analyzed with bidirectional fitting relative to DMSO as the negative control and baseline of activity. Using a type of binding reporter, gain or loss-of-signal activity can be used to understand changes in the signaling as they relate to the gene CSF1. Furthermore, this assay endpoint can be referred to as a primary readout, because this assay has produced multiple assay endpoints where this one serves a signaling function. To generalize the intended target to other relatable targets, this assay endpoint is annotated to the cytokine intended target family, where the subfamily is colony stimulating factor.
The levels of cell surface (or secreted, indicated by the prefix "s") biomarker endpoints were measured by ELISA. Overt cytotoxicity to cells in confluent adherent cultures (all systems other than the BT system) was assessed by measuring total protein levels using sulforhodamine B (SRB) staining in parallel cultures at the time of biomarker measurements, indicated as SRB endpoints. For proliferation assays for adherent cell types, individual cell types are cultured at sub-confluence and relative cell numbers quantified by SRB staining at time points optimized for each system (48 h: 3C and CASM3C systems; 72 h: BT and HDF3CGF systems; 96 h: SAg system). SRB was performed by staining cells with 0.1% SRB after fixation with 10% TCA and reading wells at 560 nm.Viability and proliferation of PBMC (T cells) was quantified by Alamar Blue reduction for the SAg and BT systems. For PBMC viability (referred to as PBMC Cytotoxicity within the assay endpoint names), cells were plated (75,000/well in a 96-well plate) and then chemical samples added for 1 h before addition of activators, SEB and TSST-1 (20 ng/mL final concentration each). Cells were incubated for 90 h. Then, Alamar Blue (20 uL/well) (Invitrogen, Cat DAL1100) was added for 6 h, and the plates were read with a fluorescence microplate reader at 546/580 nm (excitation/emission). For PBMC proliferation, cells were plated and activated as above but incubated for only 16 h prior to addition of Alamar Blue. Plates were read after 6 h.

SMILES	outcome	AC50
IC(I)I	inactive	–
C1=CC2C3C=CC(C3)C2C1 (stereo not given)	inactive	–
C=C(C)C(=O)OCC(CC)(COC(=O)C(=C)C)COC(=O)C(=C)C	inactive	–
O=CN1CCOCC1	inactive	–
CCN(CC)C(=O)N(CC)CC	inactive	–
CSCCC=O	inactive	–
C=C(C)C(=O)OCCOCCOCCOC(=O)C(=C)C	inactive	–
COc1ccc(CCN2CCC(Nc3nc4ccccc4n3Cc3ccc(F)cc3)CC2)cc1	inactive	–
CN(C)C(=O)Nc1ccc(Oc2ccc(Cl)cc2)cc1	inactive	–
CCCCCCC(CO)CCCC (stereo not given)	inactive	–
O=C(Nc1ccc2c(O)c(N=Nc3ccc(N=Nc4ccc(S(=O)(=O)O)cc4)cc3)c(S(=O)(=O)O)cc2c1)c1ccccc1	inactive	–
CCCCN(CCCC)C(=O)N(CCCC)CCCC	–	20 µM (active)
c1ccc2cc(Nc3ccc(Nc4ccc5ccccc5c4)cc3)ccc2c1	inactive	–
C=CC(C)(O)CCC=C(C)C (stereo not given)	inactive	–
CS(=O)(=O)c1ccc(C2=C(c3ccccc3)C(=O)OC2)cc1	inactive	–
CC=Cc1ccc(OCC)c(O)c1	inactive	–
CC(C=O)Cc1ccc(C(C)(C)C)cc1 (stereo not given)	inactive	–
O=C1OC2(c3ccccc31)c1ccc(O)c(Br)c1Oc1c2ccc(O)c1Br	–	20 µM (active)
C[C@@H]1CCN(C(=O)[C@H](CCCN=C(N)N)NS(=O)(=O)c2cccc3c2NC[C@H](C)C3)[C@@H](C(=O)O)C1	inactive	–
Oc1c(Cl)cc(Cl)c(Cl)c1Cc1c(O)c(Cl)cc(Cl)c1Cl	–	11.6 µM (active)

SMILES	outcome	AC50
CC1(C)C2=CCCC(C)(C)[C@]23CC[C@H]1C3	inactive	–
Clc1cc(Cl)c(-c2c(Cl)c(Cl)cc(Cl)c2Cl)cc1Cl	–	1.98 µM (active)
CCC(C)c1cc([N+](=O)[O-])cc([N+](=O)[O-])c1OC(=O)OC(C)C (stereo not given)	–	14 µM (active)
COc1cc(Cl)c(OC)cc1N	inactive	–
O=C1c2ccccc2C(=O)c2c(O)ccc(O)c21	inactive	–
CC(=O)C1(C)CC2=C(CCCC2(C)C)CC1C (stereo not given)	–	8.91 µM (active)
O=C1OC[C@H](Cc2cccc(O)c2)[C@H]1Cc1cccc(O)c1	inactive	–
CN(c1nccc(=O)[nH]1)C1CCN(c2nc3ccccc3n2Cc2ccc(F)cc2)CC1	inactive	–
c1ccc(CCc2ccccc2)cc1	–	31.2 µM (active)
CS(=O)(=O)OCCCCOS(C)(=O)=O	inactive	–
CC(C)(C)CC(C)(C)c1ccc(OCCOCC[N+](C)(C)Cc2ccccc2)cc1	–	7.03 µM (active)
CCCCOC(=O)CCCCCCCC(=O)OCCCC	inactive	–
CCOC(=O)C(C#N)=C(c1ccccc1)c1ccccc1	inactive	–
CC(=O)Nc1ccc(C(=O)CCl)cc1	–	5.36 µM (active)
Cc1cc(CCC(=O)OCCOCCOCCOC(=O)CCc2cc(C)c(O)c(C(C)(C)C)c2)cc(C(C)(C)C)c1O	inactive	–
CC(C)(N=C=O)c1cccc(C(C)(C)N=C=O)c1	inactive	–
C=C(C)[C@H]1CC=C(C)C(=O)C1	inactive	–
C=C(C)C(=O)OCCOCCOCCOCCOC(=O)C(=C)C	inactive	–
COc1ccc(OC)c(N=Nc2c(O)ccc3ccccc23)c1	–	20 µM (active)
CCCCCCCCCCCCCCCC(=O)OC/C=C(C)/C=C/C=C(C)/C=C/C1=C(C)CCCC1(C)C	inactive	–
